Screening results from PubChem BioAssay.
FBPA Giardia inh: qHTS Assay for Inhibitors of Fructose-1,6-bisphosphate Aldolase from Giardia Lamblia. 290,000 tested, 0.71% active. Potency, µM (doses to about 59.6 µM), for the others: top-dose activity, negative = inhibition, hits mostly inhibitors. purified Giardia FBPA; note: nearly all actives have a fitted effect of over 55% in size
Target sequence (A8B2U2 whole entry, looked up): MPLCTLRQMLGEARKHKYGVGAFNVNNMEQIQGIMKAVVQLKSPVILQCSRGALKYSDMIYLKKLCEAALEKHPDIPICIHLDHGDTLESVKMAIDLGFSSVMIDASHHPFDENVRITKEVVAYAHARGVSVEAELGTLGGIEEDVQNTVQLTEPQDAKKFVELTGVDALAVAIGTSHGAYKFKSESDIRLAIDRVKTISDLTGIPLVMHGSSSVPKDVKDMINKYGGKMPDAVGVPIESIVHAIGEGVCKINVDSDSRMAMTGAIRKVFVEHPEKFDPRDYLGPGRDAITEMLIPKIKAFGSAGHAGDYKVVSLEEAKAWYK
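Giardia FBPA (40 nM reagent) was preincubated 10 min at RT with compound (up to 57.5 uM final), then substrate plus GAPDH/TPI/NAD/arsenate coupling system with diaphorase/resazurin was added; resorufin fluorescence (525/598 nm) was read after 20 min.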
Cruzain noTriton: qHTS Assay for Promiscuous and Specific Inhibitors of Cruzain (without detergent). purified cruzain, Z-FR-AMC fluorescence, no detergent. Cruzipain (Trypanosoma cruzi), P25779. Potency, µM, for the others: max response, negative = inhibition, actives largely listed as inhibitors. 200,000 tested, 2.3% active. AID 1476, 2009;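 note: plate controls were enzyme without inhibitor for no effect and buffer without enzyme for full effect; nearly all actives have a fitted effect of over 40% in size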
Target sequence (P25779 123-467 limits assumed): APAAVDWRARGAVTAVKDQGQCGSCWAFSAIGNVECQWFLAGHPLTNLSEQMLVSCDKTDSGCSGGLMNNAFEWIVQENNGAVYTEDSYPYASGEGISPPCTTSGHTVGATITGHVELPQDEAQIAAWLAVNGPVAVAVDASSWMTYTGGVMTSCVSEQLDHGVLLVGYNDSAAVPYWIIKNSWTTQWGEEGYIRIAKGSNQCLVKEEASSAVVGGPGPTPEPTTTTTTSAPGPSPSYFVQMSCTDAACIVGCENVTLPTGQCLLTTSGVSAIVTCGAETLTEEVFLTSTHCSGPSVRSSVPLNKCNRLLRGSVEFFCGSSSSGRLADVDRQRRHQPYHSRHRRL
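Detergent-free condition (0.00005% Triton X-100) in acetate buffer pH 5.5 with DTT. 1.5 nM enzyme and compound were pre-mixed 15 min, then 2 uM Z-FR-AMC substrate added; reaction progress from fluorescence change between first and third reads (60 s).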
Cruzain Triton: qHTS Assay for Promiscuous and Specific Inhibitors of Cruzain (with detergent); Cruzipain (Trypanosoma cruzi), P25779; purified cruzain, Z-FR-AMC fluorescence, 0.01% Triton; Potency, µM, for inactives: max response, negative = inhibition, actives largely listed as inhibitors; 200,000 tested, 0.43% active; AID 1478, 2009;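 note: plate controls were neutral wells for no effect and buffer without enzyme for full effect; nearly all actives have a fitted effect of over 40% in size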
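Steps: dispense cruzain (1.5 nM final) in acetate buffer pH 5.5 with DTT and 0.01% Triton X-100; pin-transfer compounds; incubate 15 min RT; add Z-FR-AMC (2 uM final); read fluorescence every 30 s, using the 60 s intensity change.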
The depositor's hits bear a star; ? = inconclusive; · = not tested or not shown; [ ] = remark or other dose. Many of the other results were omitted from the sample, so hits are more common in it than they were. Calls come from the whole dose curve; as a rule, active = well fitted curve in the direction sought with a large enough effect; inconclusive = small, poorly fitted or top-dose-only effect, or another doubt; inactive = no such curve, though single readings can be large; an effect the other way counts as inactive or inconclusive. Unless noted, % is set by controls: 0 for no effect and ±100 for the full control effect; potency is the fitted concentration of half-maximal effect.

SMILES | FBPA Giardia inh | Cruzain noTriton | Cruzain Triton
Cc1cccc(OCC(=O)NCCc2nc3ccccc3[nH]2)c1C | · | 3% | 4µM*
O=C(Cn1c(=O)n(Cc2ccc(C(=O)NCc3ccc4c(c3)OCO4)cc2)c(=O)c2ccccc21)Nc1ccccc1F | · | 13µM* | -2%
Fc1ccccc1-n1[nH]nnc1=S | ? | 13µM* | 20µM*
COc1ccccc1NC(=O)CSC1=NC(=O)C(Cc2ccccc2)C(=O)N1 (stereo not given) | -10% | · | ·
CC1=CC(=O)C2=C(C)CC[C@H]3[C@H](C)C(=O)O[C@@H]3C12 (stereo not given in full) | 13% | · | ·
COc1ccc(NC(=O)N2CCc3nc(-c4ccccc4)c4c(c3C2)CO[C@@H](C)C4)cc1 | 4%[12.9 µM] | · | ·
C1CCN(c2nc(N3CCCCC3)nc(N3CCNCC3)n2)CC1 | 2% | 6% | 4%
CCC(=Nc1ccc(N)cc1)C1=C(O)C(C(=O)OC)C(C)(C)CC1=O (stereo not given) | 1.1µM* | -30% | 11%
CCOC(=O)c1c(Oc2ccc(C(C)=O)cc2)nnc(-c2ccccc2)c1-c1ccccc1 | · | -10% | -8%
COc1cc2c(cc1OC)[C@@]13CCN4CC5=CCO[C@H](CC(=O)O)[C@@H]([C@H]1N2)[C@H]5C[C@H]43 | · | -1% | 5%
CCC(Cn1nnc2ccccc2c1=O)NC(=O)Nc1cc(Cl)ccc1OC (stereo not given) | · | 2% | -1%
COC(=O)NC(c1cccc(F)c1)C(C(C)=O)C(=O)OC (stereo not given) | 5%[12.9 µM] | · | ·
CCOc1ccccc1CNC(=O)c1cc(-c2ccc(OC)cc2)nc2ccc(C(C)C)cc12 | · | -9% | 0%
CCc1ccccc1 | · | 3% | 4%
c1ccc(-c2nnc(CSc3nc4ccccc4[nH]3)o2)cc1 | -23% | 13µM* | -25%
N#Cc1c(N)nc(SCc2ccncc2)c(C#N)c1-c1cccs1 | -2% | 25µM* | -6%
c1ccc(CSc2nc3ccccc3[nH]2)cc1 | -1% | · | ·
COc1ccc(CN2CCN(c3ccc(F)cc3)CC2)c(OC)c1OC | -12% | 4% | 0%
COC(=O)NC(CC(C)=O)c1ccccc1 (stereo not given) | 1%[12.9 µM] | · | ·
CCSc1nnc([C@@H](N)Cc2c[nH]c3ccccc23)o1 | -9% | 7% | 2%
c1ccc2[nH]c(CSc3nc4ccccc4s3)nc2c1 | 3% | 16µM* | ?
O=C(CNc1ccc2c(c1)OCO2)N/N=C\c1cn(Cc2ccccc2)c2ccccc12 | -17% | 13µM* | -8%
CCOc1ccccc1CNC(=O)C1CCN(C(=O)N2CC(CC)Oc3ccc(C)cc32)CC1 (stereo not given) | · | ? | -7%
CC(=O)c1cccc(NC(=O)Cn2c(=O)c(CNc3ccc(C)cc3)cc3cc4c(cc32)OCCO4)c1 | · | ? | -14%
O=C1c2cccc(O)c2C(=O)c2c(O[C@@H]3O[C@H](CO)[C@@H](O)[C@H](O)[C@@H]3O)cccc21 | · | -6% | 1%
SMILES | FBPA Giardia inh | Cruzain noTriton | Cruzain Triton
O=C(O)c1c(Cl)c(Cl)c(Cl)c(Cl)c1C(=O)Nc1ccc2cn[nH]c2c1 | · | -9% | 2%
O=C(CNC(=O)/C(=C\c1ccccc1)NC(=O)c1ccc(Br)cc1)OCc1ccccc1 | 15% | -10% | -30%
N#Cc1cccc(NC(=O)c2ccc3c(c2)N(Cc2cccc(Cl)c2)C(=O)c2ccccc2S3(=O)=O)c1 | · | 6.3µM* | -3%
Cc1cccc(NC(=O)Cn2c(=O)n(Cc3ccc4c(c3)OCO4)c(=O)c3ccccc32)c1 | · | 20µM* | -6%
O=C(N=Nc1c(O)[nH]c2ccc([N+](=O)[O-])cc12)c1ccccc1[N+](=O)[O-] | -3% | · | ·
O=Nc1ccc(NO)cc1 | · | -8% | -5%
N#Cc1ccc(CS(=O)(=O)c2nnnn2-c2ccccc2)cc1 | 0% | 4% | 4%
O=C1N=C(c2ccccc2)S/C1=C\c1cccs1 | -18% | 20µM* | -23%
C[C@H]1Cc2c(COc3ccccc3)nc3c(c2CO1)CN(C(=O)NCCc1c[nH]c2ccccc12)CC3 | -6%[12.9 µM] | · | ·
CCN1CCN(c2ccc(NC(=O)c3ccc(Br)o3)cc2)CC1 | 1% | · | ·
O=C(Nc1nc2c(s1)CCc1ccccc1-2)c1cccs1 | -10% | -1% | -5%
COc1ccc(-n2c(SCC(=O)Nc3nnc(C)s3)nc3c([nH]c4ccccc43)c2=O)cc1 | · | 15% | -2%
O=C(N/N=C/c1ccc(Br)s1)c1cccc([N+](=O)[O-])c1 | -2% | 20µM* | -14%
O=C(Cn1c(=O)n(Cc2ccco2)c(=O)c2c3c(sc21)CCCCC3)c1ccccc1 | -1% | 25µM* | -8%
COC(=O)Cn1c(=NC(=O)c2ccc([N+](=O)[O-])s2)sc2cc(Br)ccc21 | 2% | 10µM* | -4%
Brc1cc2[nH]cnc2c2ccccc12 | 18µM* | -17% | -6%
Nn1c(Cc2ccccc2)n[nH]c1=S | -16% | · | ·
CCOc1ccccc1Nc1nc(-c2cccc(Cl)c2)c2c(n1)-c1ccccc1OC2 | · | 13% | -15%
COC(=O)c1scc(-c2ccc(C)cc2)c1S(=O)(=O)N1CCN(c2cccc(Cl)c2)CC1 | · | ? | -4%
NC(=O)c1c(NC(=O)c2ccc(S(=O)(=O)N3CCOCC3)cc2)sc2c1CCCCC2 | 0% | ? | -4%
CCc1cc2c(nc1CC)CCN(CC/C(C)=N/OCC[C@@H]1C=C[C@H](OC(C)=O)[C@H](COC(C)=O)O1)C2 | -4%[12.9 µM] | · | ·
COc1ccc(N=C2C(=Nc3ccc(OC)cc3)N(c3ccccc3)C(=S)N2C(=O)c2ccc(Cl)cc2)cc1 | 0% | 4µM* | -3%
S=c1[nH]nc(-c2ccco2)n1-c1ccccc1Cl | -16% | · | ·
CCCOc1ccc(-c2nc(C#N)c(N3CCN(C)CC3)o2)cc1 | 0% | -9% | 1%
Clc1ccccc1Cn1cccc1C1=NC(Cc2ccccc2)CO1 (stereo not given) | · | 2% | -8%
SMILES | FBPA Giardia inh | Cruzain noTriton | Cruzain Triton
COc1ccc2[nH]cc(CCN=C(NC(=O)c3ccccc3F)Nc3nc(C)cc(C)n3)c2c1 | · | 0% | 1%
O=C(Nc1ccc(F)cc1F)c1ccc2c(c1)CCN2S(=O)(=O)c1ccc(Cl)cc1 | · | ? | -3%
CO[C@@H]1COC(=O)C/C=C\[C@H](C)[C@H](OC)COC(=O)[C@H](C)NC(=O)C/C=C\[C@H]1C | 1%[12.9 µM] | · | ·
COc1ccc(N=Nc2nc(-c3ccccc3)c(-c3ccccc3)[nH]2)cc1 | 2% | 25µM* | -2%
O=C(COC(=O)COc1cccc(F)c1)NCCC1=CCCCC1 | 2% | · | ·
O=C(NCCc1ccc(Cl)cc1)c1ccc2c(c1)N(Cc1cccc(Cl)c1)C(=O)c1ccccc1S2(=O)=O | · | 10µM* | 1%
Cc1cc(/C=C2/NC(=O)N(Cc3ccccc3F)C2=O)c(C)n1C | -17% | 25µM* | -6%
